Source: PubChem BioAssay (NCI)
“And” between values parts separate entries of the source, which are not always exact repeats. Equal entries are not always repeated. Compounds without any hit were thinned out: in the full panel of roughly 79,000, 15% have a hit. A structure can be active in one record and inactive in another. The source made the active and inactive calls. Rule as the data show it: active = growth inhibition above about 70%; inactive = the rest.

Key:
[1] = NCI Yeast Anticancer Drug Screen. Data for the rad50 strain (AID 155);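 also: 0% = growth of vehicle-only cultures of the same strain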; details: S. cerevisiae rad50 strain growth inhibition, stronger effect = higher value
How it was run: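 Vehicle-treated cultures provide the reference for the growth inhibition reported for compound-exposed, repair-deficient yeast.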

[2] = NCI Yeast Anticancer Drug Screen. Data for the mec2-1 strain (AID 157); details: S. cerevisiae mec2-1 strain, stronger effect = higher value
How it was run: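 Compounds were applied to mec2-1 yeast cells. Their growth was then compared with that of vehicle-treated cultures to give growth inhibition.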

[3] = NCI Yeast Anticancer Drug Screen. Data for the sgs1 mgt1 strain (AID 161);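 also: 0% = growth of cultures given vehicle only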; details: S. cerevisiae sgs1 mgt1 strain, stronger effect = higher value
How it was run: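 Compounds are added to genetically altered yeast, and growth is compared with cultures given vehicle alone to give percent inhibition.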

[4] = NCI Yeast Anticancer Drug Screen. Data for the cln2 rad14 strain (AID 165);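 also: 0% = growth equal to vehicle treated cultures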; details: S. cerevisiae cln2 rad14 strain, stronger effect = higher value
How it was run: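 Strain: cln2 rad14 yeast, altered in cell cycle control and DNA damage repair. Read-out: growth inhibition vs vehicle.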

[5] = NCI Yeast Anticancer Drug Screen. Data for the bub3 strain (AID 167); details: S. cerevisiae bub3 mutant strain, stronger effect = higher value
How it was run: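 Mutant yeast screening strain plus compound; vehicle-treated cultures serve as the 0% inhibition reference.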

[6] = NCI Yeast Anticancer Drug Screen. Data for the mlh1 rad18 strain (AID 175); details: S. cerevisiae mlh1 rad18 strain growth inhibition, stronger effect = higher value
How it was run: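 A repair-deficient yeast strain is exposed to test compound, and growth is scored relative to vehicle-treated controls.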

[7] = at 5.0 µM (retest, dose inferred, filed as 0.5)
[8] = at 50.0 µM (retest, dose inferred, filed as 5.0)

Measured: growth inhibition

CC(=O)c1ccc(N)cc1
active: [1]; [8] 73% | [2]; [8] 100% | [5]; [8] 99% | [6]; [8] 96%
inactive: [1]; [7] 35% | [1]; at 50.0 µM 7.3% | [2]; [7] 50% | [2]; at 50.0 µM 15.3% | [3]; [7] 7% | [3]; [8] 52% | [3]; at 50.0 µM 26.8% | [4]; [7] 12% | [4]; [8] 39% | [4]; at 50.0 µM -1.3% | [5]; [7] 30% | [5]; at 50.0 µM -2.8% | [6]; [7] 62% | [6]; at 50.0 µM 20.1%

CCC1=C(C)/C(=C/c2[nH]c(C)c(CC)c2C)N=C1C
active: [3]; at 50.0 µM 76.2% and 78.1%
inactive: [1]; [7] -3% and -5% | [1]; [8] 20% and -58% | [1]; at 50.0 µM 61.1% and 33% | [2]; [7] 6% and 0% | [2]; [8] 48% and 53% | [2]; at 50.0 µM 66.5% and -2.85% | [3]; [7] 0% and -2% | [3]; [8] 51% and 32% | [4]; [7] -12% and -15% | [4]; [8] 31% and 6% | [4]; at 50.0 µM 18.6% and -57.5% | [5]; [7] 26% and 5% | [5]; [8] 45% and 33% | [5]; at 50.0 µM 31.2% and 22.6% | [6]; [7] -7% and 4% | [6]; [8] 61% and 48% | [6]; at 50.0 µM 60.5% and 21.7%

CCOC(CN=c1nc(N(C)C)ss1)OCC
inactive: [1]; [7] 1% | [1]; [8] -20% | [1]; at 50.0 µM 2.75% | [2]; [7] -9% | [2]; [8] -12% | [2]; at 50.0 µM -8% | [3]; [7] 11% | [3]; [8] -19% | [3]; at 50.0 µM -3.95% | [4]; [7] -22% | [4]; [8] -24% | [4]; at 50.0 µM 7.85% | [5]; [7] -1% | [5]; [8] -9% | [5]; at 50.0 µM 43.4% | [6]; [7] -5% | [6]; [8] -7% | [6]; at 50.0 µM -15.3%

O=C(c1ccco1)N(C(=S)N1CCN(c2ccccn2)CC1)C1CCCCC1
active: [1]; at 50.0 µM 73.3% | [2]; at 50.0 µM 86.7% | [3]; [8] 76% | [3]; at 50.0 µM 84.3% | [4]; at 50.0 µM 71.8% | [5]; at 50.0 µM 79% | [6]; [8] 80% | [6]; at 50.0 µM 79.3%
inactive: [1]; [7] 5% | [1]; [8] 46% | [2]; [7] -7% | [2]; [8] 49% | [3]; [7] 0% | [4]; [7] 30% | [4]; [8] 60% | [5]; [7] 0% | [5]; [8] 40% | [6]; [7] -14%

O=C1C(Cl)=C(Cl)C(Cl)(Cl)C(Cl)=C1Cl
97.7% (active) and 66.2% (inactive): [3]; at 50.0 µM
98.7% (active) and -4.55% (inactive): [4]; at 50.0 µM
active: [1]; [8] 99% | [2]; [8] 100% | [3]; [8] 99% | [4]; [8] 99% and 98% | [5]; [8] 99% and 100% | [6]; [8] 99% | [6]; at 50.0 µM 98.1% and 70.8%
99.2% (active) and 52.9% (inactive): [2]; at 50.0 µM
98.8% (active) and 55.9% (inactive): [5]; at 50.0 µM
inactive: [1]; [7] 24% and 61% | [1]; at 50.0 µM 60.4% and 64.4% | [2]; [7] 24% and 42% | [3]; [7] 18% and 69% | [4]; [7] 19% and 13% | [5]; [7] 22% and 19% | [6]; [7] 37% and 50%

O=Cc1cc([N+](=O)[O-])cc(CCl)c1O
inactive: [1]; [7] -119% | [1]; [8] 26% | [1]; at 50.0 µM 20.7% | [2]; [7] -52% | [2]; [8] -31% | [2]; at 50.0 µM 13.2% | [3]; [7] -59% | [3]; [8] -8% | [3]; at 50.0 µM 15.2% | [4]; [7] -58% | [4]; [8] -17% | [4]; at 50.0 µM 20.1% | [5]; [7] -71% | [5]; [8] -32% | [5]; at 50.0 µM -6.45% | [6]; [7] -123% | [6]; [8] -28% | [6]; at 50.0 µM 27.9%
